The source of these data is PubChem BioAssay (NCATS).

Structures are written as SMILES. “And” between values parts separate entries of the source, which are not always exact repeats. Equal entries are not always repeated. Results filed as inconclusive are left out. Where a call stands in place of a potency, no number is given. The source made the active and inactive calls. Calls come from the whole dose curve; as a rule, active = well fitted activation curve with a large enough effect in the signal ratio; inconclusive = small, poorly fitted or top-dose-only effect, or effect the other way, or a change in a side signal; inactive = flat fitted curve, though single readings scatter; the % refers to the signal ratio.
Potency is the fitted concentration of half-maximal effect.

This assay is described as follows: qHTS assay for small molecule agonists of the antioxidant response element (ARE) signaling pathway (AID 651741). To be noted: HepG2 ARE-bla reporter, beta-lactamase FRET ratio, 16 h; series mostly up to 96 µM. An excerpt:
National Center for Advancing Translational Sciences [NCATS]
NIH Chemical Genomics Center [NCGC]
U.S. Environmental Protection Agency [EPA]
National Institutes of Environmental Health Sciences [NIEHS]
National Toxicology Program [NTP]
Oxidative stress has been implicated in the pathogenesis of a variety of diseases ranging from cancer to neurodegeneration. The antioxidant response element (ARE) signaling pathway plays an important role in the amelioration of oxidative stress. The CellSensor ARE-bla HepG2 cell line (Invitrogen) can be used for analyzing the Nrf2/antioxidant response signaling pathway. Nrf2 (NF-E2-related factor 2) and Nrf1 are transcription factors that bind to AREs and activate these genes. The CellSensor ARE-bla Hep G2 cell line contains a beta-lactamase reporter gene under control of the Antioxidant Response Element (ARE) stably integrated into HepG2 cells. The activation of the report gene under culture conditions can be detected by fluorescence intensity. This cell line can be used to screen chemicals in a 1536-well plate format and to identify agonists that induce oxidative stress.
The ARE-bla cells were dispensed at 2,000 cells/5 ul/well in 1536-well black wall/clear bottom plates using a Multidrop dispenser. After the assay plates were incubated at a 37 C/5% CO2 incubator for 5 hours, 23 nL of compounds dissolved in DMSO, positive controls or DMSO only was transferred to the assay plate by a pin tool. The plates were incubated at 37 C for 16 hours. After 1 uL of LiveBLAzer B/G FRET substrate was added using a Flying Reagent Dispenser, the plates were incubated at room temperature for 2 hours, and fluorescence intensity was measured by an Envision plate reader.
On to `CCCCN(CC)c1c([N+](=O)[O-])cc(C(F)(F)F)cc1[N+](=O)[O-]`, for which the Potency result was “inactive”.
Turning to `CCOP(=S)(OCC)Oc1ncn(-c2ccccc2)n1`, the Potency result is “inactive”.
For `C=CCC1=C(C)[C@@H](OC(=O)[C@@H]2[C@@H](C=C(C)C)C2(C)C)CC1=O` the value was 61.1 µM (active).
With `CCCCC(CC)C(=O)Cl` (stereo not given), the Potency result was “inactive”.
For `CCCSC(=O)N(CCC)CCC` the value was “inactive”; for `COP(=O)(OC)SCn1c(=O)oc2cc(Cl)cnc21`, 27.3 µM (active).
With `CC(C)=C[C@@H]1[C@@H](C(=O)OCN2C(=O)C3=C(CCCC3)C2=O)C1(C)C`, the Potency is 54.5 µM (active).
For `CC1=NNC(=O)N(/N=C/c2cccnc2)C1` the value was “inactive”.
Then `C(=NC1CCCCC1)=NC1CCCCC1`, with 24.3 µM (active); and `CCOP(=O)(OCC)SCSC(C)(C)C`, with “inactive”.
On to `CCC(CC)Nc1c([N+](=O)[O-])cc(C)c(C)c1[N+](=O)[O-]`, for which the Potency was 27.3 µM (active).
For the compound `CCCC1COC(Cn2cncn2)(c2ccc(Cl)cc2Cl)O1` (stereo not given), the Potency is 54.5 µM (active) and 61.1 µM (active).
`COC(=O)c1ccccc1S(=O)(=O)NC(=O)N(C)c1nc(C)nc(OC)n1`: the Potency entry is “inactive”.
With `[Cl][Sn]([c]1ccccc1)([c]1ccccc1)[c]1ccccc1`, the Potency is 0.486 µM (active).
Consider `CCOc1ccc(C(C)(C)COCc2cccc(Oc3ccccc3)c2)cc1`, for which the Potency entry was “inactive”.
For `Cc1cc(Cl)ccc1OC(C)C(=O)O` (stereo not given), the Potency result is “inactive”.
With `O=[N+]([O-])c1ccc(Nc2ccccc2)cc1`, the Potency was 48.6 µM (active).
With `CC1(C(=O)Nc2ccc(O)c(Cl)c2Cl)CCCCC1`, the Potency was 30.6 µM (active).
For `O=C1C(Cl)=C(Cl)C(=O)c2ccccc21` the value was 2.73 µM (active); for `CCCCC(C#N)(Cn1cncn1)c1ccc(Cl)cc1` (stereo not given), “inactive”; for `COc1nc(C)nc(NC(=O)NS(=O)(=O)c2ccccc2CCC(F)(F)F)n1`, “inactive”.
Turning to `Nc1nc(N)nc(N)n1`, the Potency entry is “inactive”.
On to `Oc1ccc(C(c2ccc(O)cc2)(C(F)(F)F)C(F)(F)F)cc1`, for which the Potency is 48.6 µM (active).
For `CCNc1nc(Cl)nc(NC(C)(C)C)n1` the value was “inactive”; for `COP(=O)(OC)Oc1ccc([N+](=O)[O-])cc1`, “inactive”; for `C=C1CC[C@H](O)C/C1=C/C=C1\CCC[C@]2(C)[C@@H]([C@H](C)CCCC(C)C)CC[C@@H]12`, 23.7 µM (active).
Then `COc1ccc(C(O)(c2cncnc2)C2CC2)cc1` (stereo not given), with “inactive”; and `Nc1nc(N)nc(Cl)n1`, with “inactive”.
Take `O=C(O)c1c(Cl)ccc2cc(Cl)cnc12`: the Potency result is “inactive”.
Then `COc1ccc(-c2ccccc2)cc1NNC(=O)OC(C)C`, with 54.5 µM (active).
For `COCC(=O)N(c1c(C)cccc1C)[C@H](C)C(=O)OC` the value was “inactive”; for `CNC(=O)Oc1cccc2c1OC(C)(C)C2O` (stereo not given), 54.5 µM (active); for `CO/N=C(/C(=O)OC)c1ccccc1COc1ccccc1C`, 12.2 µM (active).
For `CC(C)(c1ccccc1)c1cc(-n2nc3ccccc3n2)c(O)c(C(C)(C)c2ccccc2)c1`, the Potency is 61.1 µM (active).
Regarding `O=Nc1ccc(Nc2ccccc2)cc1`, the Potency was 54.5 µM (active).
Regarding `CN(C)c1ccc(N=O)cc1`, the Potency is 13.3 µM (active).
Then `O=C/C(Cl)=C(/Cl)C(=O)O`, with 30.6 µM (active); and `OC(Cn1cncn1)(c1ccc(F)cc1)c1ccccc1F` (stereo not given), with “inactive”; and `CS/C(C)=N/OC(=O)N(C)SN(C)C(=O)O/N=C(\C)SC`, with “inactive”.
Take `CCOC(=O)COc1cc(-c2nn(C)c(OC(F)F)c2Cl)c(F)cc1Cl`: the Potency was 17.2 µM (active).
